Assay [1] can be described thus: NCI Yeast Anticancer Drug Screen. Data for the rad50 strain (AID 155).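 Also: 0% = growth of vehicle-only cultures of the same strain.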 The conditions noted are these: S. cerevisiae rad50 strain growth inhibition, hits give high values. Put shortly: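 Compounds were tested on a yeast strain with an engineered DNA damage repair alteration; the reported value is growth inhibition normalised to vehicle treatment.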
The nature of assay [2]: NCI Yeast Anticancer Drug Screen. Data for the mec2-1 strain (AID 157). To be noted: S. cerevisiae mec2-1 strain, hits give high values. Summed up:
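Yeast mec2-1 mutant treated with compound. Readout: growth inhibition vs vehicle controls.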

Assay [3] can be described thus: NCI Yeast Anticancer Drug Screen. Data for the sgs1 mgt1 strain (AID 161).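 Also: 0% = growth of cultures given vehicle only.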 To be noted: S. cerevisiae sgs1 mgt1 strain, hits give high values. Put shortly: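 Genetically altered yeast, compound exposure, growth inhibition relative to vehicle.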
Assay [4] in a line: NCI Yeast Anticancer Drug Screen. Data for the cln2 rad14 strain (AID 165).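 Also: 0% = growth equal to vehicle treated cultures.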 To be noted: S. cerevisiae cln2 rad14 strain, hits give high values. Summed up:
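cln2 rad14 yeast strain; compound exposure; growth inhibition read vs vehicle controls.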

Assay [5] is described as follows: NCI Yeast Anticancer Drug Screen. Data for the bub3 strain (AID 167). The conditions noted are these: S. cerevisiae bub3 mutant strain, hits give high values. Put shortly: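 Growth of a checkpoint-deficient yeast mutant is measured after compound exposure. Values represent inhibition relative to vehicle.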
A short description of assay [6]: NCI Yeast Anticancer Drug Screen. Data for the mlh1 rad18 strain (AID 175). The conditions noted are these: S. cerevisiae mlh1 rad18 strain growth inhibition, hits give high values. Put shortly:
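Yeast w/ defined DNA-repair lesions; compound exposure; growth vs vehicle controls → % inhibition.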

Where [7] appears, read: at 5.0 µM (retest, dose inferred, filed as 0.5).
Where [8] appears, read: at 50.0 µM (retest, dose inferred, filed as 5.0).

This is part of a sample that, as a whole, favours compounds with a hit. Of some 79,000 tested, about 15% had one in any assay. Values without a mark were called inactive. The source made the active and inactive calls. Rule as the data show it: active = growth inhibition above about 70%; inactive = the rest.

Turning to `O=C(NNc1ccccc1)c1ccccc1Cl`, the growth inhibition was -3% in assay [1] (setting [7]); 93% (active) in assay [1] (setting [8]); 97.5% (active) in assay [1] (at 50.0 µM); 9% in assay [2] (setting [7]); 89% (active) in assay [2] (setting [8]); 92% (active) in assay [2] (at 50.0 µM). The growth inhibition in assay [3] (setting [7]) was 15%; in assay [3] (setting [8]), 91% (active); in assay [3] (at 50.0 µM), 96% (active); in assay [4] (setting [7]) it was -9%; in assay [4] (setting [8]), 89% (active); in assay [4] (at 50.0 µM) it was 93% (active). The growth inhibition was -14% in assay [5] (setting [7]); 95% (active) in assay [5] (setting [8]); 95.7% (active) in assay [5] (at 50.0 µM); 13% in assay [6] (setting [7]); 97% (active) in assay [6] (setting [8]); 95.6% (active) in assay [6] (at 50.0 µM).

Consider `Clc1ccc(C2SCc3nc4ccccc4n32)cc1Cl` (configuration not stated), for which the growth inhibition is -8% in assay [1] (setting [7]); 95% (active) in assay [1] (setting [8]); 97.2% (active) in assay [1] (at 50.0 µM); 1% in assay [2] (setting [7]); 97% (active) in assay [2] (setting [8]); 98.1% (active) in assay [2] (at 50.0 µM). In addition, the growth inhibition in assay [3] (setting [7]) is 15%; in assay [3] (setting [8]), 96% (active); in assay [3] (at 50.0 µM), 98% (active); in assay [4] (setting [7]), -16%; in assay [4] (setting [8]), 95% (active); in assay [4] (at 50.0 µM) it was 95.6% (active). The growth inhibition was 7% in assay [5] (setting [7]); 96% (active) in assay [5] (setting [8]); 96.8% (active) in assay [5] (at 50.0 µM); 3% in assay [6] (setting [7]); 96% (active) in assay [6] (setting [8]); 95% (active) in assay [6] (at 50.0 µM).

`COc1cc(NCCCCCNC2CCCCC2)c2ncccc2c1`: the growth inhibition in assay [1] (setting [7]) was 2%; in assay [1] (setting [8]) it was 64%; in assay [1] (at 50.0 µM), 83.2% (active); in assay [2] (setting [7]) it was -4%; in assay [2] (setting [8]), 17%; in assay [2] (at 50.0 µM), 46.5%. Besides, the growth inhibition was 21% in assay [3] (setting [7]); 63% in assay [3] (setting [8]); 74.1% (active) in assay [3] (at 50.0 µM); 7% in assay [4] (setting [7]); 32% in assay [4] (setting [8]); 19.9% in assay [4] (at 50.0 µM). For the same molecule, the growth inhibition was 14% in assay [5] (setting [7]); 57% in assay [5] (setting [8]); 83.6% (active) in assay [5] (at 50.0 µM); -18% in assay [6] (setting [7]); 27% in assay [6] (setting [8]); 74.2% (active) in assay [6] (at 50.0 µM).

For the molecule `Cc1occc1C(=S)Nc1ccc(Cl)c(C(=O)OCC(F)(F)F)c1`, the growth inhibition in assay [1] (setting [7]) is 23%; in assay [1] (setting [8]) it was 92% (active); in assay [1] (at 50.0 µM), 92.2% (active); in assay [2] (setting [7]), 21%; in assay [2] (setting [8]) it was 93% (active); in assay [2] (at 50.0 µM), 92.8% (active). Besides, the growth inhibition in assay [3] (setting [7]) was 26%; in assay [3] (setting [8]) it was 96% (active); in assay [3] (at 50.0 µM) it was 90.8% (active); in assay [4] (setting [7]), 21%; in assay [4] (setting [8]), 97% (active); in assay [4] (at 50.0 µM), 88.5% (active). For the same molecule, the growth inhibition in assay [5] (setting [7]) is 29%; in assay [5] (setting [8]), 99% (active); in assay [5] (at 50.0 µM), 91.2% (active); in assay [6] (setting [7]), 27%; in assay [6] (setting [8]), 96% (active); in assay [6] (at 50.0 µM), 86.8% (active).

`CC(=O)OCC1OC(n2ncc3c(Sc4c([N+](=O)[O-])ncn4C)ncnc32)C(OC(C)=O)C1OC(C)=O` (configuration not stated): the growth inhibition is 23% in assay [1] (setting [7]); 99% (active) in assay [1] (setting [8]); 99.3% (active) in assay [1] (at 50.0 µM); 25% in assay [2] (setting [7]); 100% (active) in assay [2] (setting [8]); 99.4% (active) in assay [2] (at 50.0 µM). Moreover, the growth inhibition in assay [3] (setting [7]) was 47%; in assay [3] (setting [8]) it was 99% (active); in assay [3] (at 50.0 µM), 99.5% (active); in assay [4] (setting [7]) it was 2%; in assay [4] (setting [8]) it was 99% (active); in assay [4] (at 50.0 µM), 99.4% (active). Further, the growth inhibition was 16% in assay [5] (setting [7]); 99% (active) in assay [5] (setting [8]); 99% (active) in assay [5] (at 50.0 µM); 18% in assay [6] (setting [7]); 99% (active) in assay [6] (setting [8]); 98.8% (active) in assay [6] (at 50.0 µM).

For the molecule `CC1(C)C[C@H]2C=C(C=O)[C@]34C[C@]3(C(=O)OC4O)[C@H]2C1` (some centres not stated), the growth inhibition was 94% (active) in assay [1] (setting [7]); 99% (active) in assay [1] (setting [8]); 92.5% (active) in assay [1] (at 50.0 µM); 98% (active) in assay [2] (setting [7]); 100% (active) in assay [2] (setting [8]); 93.6% (active) in assay [2] (at 50.0 µM). Further, the growth inhibition was 98% (active) in assay [3] (setting [7]); 100% (active) in assay [3] (setting [8]); 93.2% (active) in assay [3] (at 50.0 µM); 84% (active) in assay [4] (setting [7]); 99% (active) in assay [4] (setting [8]); 92.3% (active) in assay [4] (at 50.0 µM). Further, the growth inhibition in assay [5] (setting [7]) is 97% (active); in assay [5] (setting [8]), 100% (active); in assay [5] (at 50.0 µM) it was 92.3% (active); in assay [6] (setting [7]), 96% (active); in assay [6] (setting [8]) it was 97% (active); in assay [6] (at 50.0 µM), 90.7% (active).

On to `O=C(CC1C(=O)c2ccccc2C1=C1C(=O)c2ccccc2C1=O)c1ccccc1` (configuration not stated), for which the growth inhibition was -8% in assay [1] (setting [7]); 71% (active) in assay [1] (setting [8]); 81.8% (active) in assay [1] (at 50.0 µM); 22% in assay [2] (setting [7]); 92% (active) in assay [2] (setting [8]); 89.8% (active) in assay [2] (at 50.0 µM). In addition, the growth inhibition in assay [3] (setting [7]) is 9%; in assay [3] (setting [8]) it was 84% (active); in assay [3] (at 50.0 µM), 89.3% (active); in assay [4] (setting [7]), 19%; in assay [4] (setting [8]), 69%; in assay [4] (at 50.0 µM), 68%. For the same molecule, the growth inhibition in assay [5] (setting [7]) is 11%; in assay [5] (setting [8]), 94% (active); in assay [5] (at 50.0 µM) it was 79.2% (active); in assay [6] (setting [7]), -3%; in assay [6] (setting [8]), 95% (active); in assay [6] (at 50.0 µM), 74% (active).

As to `CC(CN(C)C)C(=O)/C=C/c1c(Cl)cccc1Cl` (configuration not stated), the growth inhibition was 2% in assay [1] (setting [7]); 88% (active) in assay [1] (setting [8]); 86.7% (active) in assay [1] (at 50.0 µM); 8% in assay [2] (setting [7]); 96% (active) in assay [2] (setting [8]); 46.4% in assay [2] (at 50.0 µM). Moreover, the growth inhibition is 11% in assay [3] (setting [7]); 94% (active) in assay [3] (setting [8]); 90.2% (active) in assay [3] (at 50.0 µM); 2% in assay [4] (setting [7]); 44% in assay [4] (setting [8]); 29.4% in assay [4] (at 50.0 µM). Also, the growth inhibition in assay [5] (setting [7]) was -1%; in assay [5] (setting [8]) it was 92% (active); in assay [5] (at 50.0 µM), 74.9% (active); in assay [6] (setting [7]) it was 3%; in assay [6] (setting [8]), 97% (active); in assay [6] (at 50.0 µM), 96.5% (active).

Take `CCC[CH2][Sn]([CH2]CCC)([NH]c1ncnc2[nH]cnc12)[NH]c1ncnc2[nH]cnc12`: the growth inhibition in assay [1] (setting [7]) is 14%; in assay [1] (setting [8]), 96% (active); in assay [1] (at 50.0 µM), 87.8% (active); in assay [2] (setting [7]), 14%; in assay [2] (setting [8]), 98% (active); in assay [2] (at 50.0 µM) it was 91.7% (active). The growth inhibition in assay [3] (setting [7]) is 24%; in assay [3] (setting [8]), 94% (active); in assay [3] (at 50.0 µM), 85.5% (active); in assay [4] (setting [7]), 30%; in assay [4] (setting [8]), 89% (active); in assay [4] (at 50.0 µM), 85.2% (active). Besides, the growth inhibition was 14% in assay [5] (setting [7]); 95% (active) in assay [5] (setting [8]); 87.6% (active) in assay [5] (at 50.0 µM); 20% in assay [6] (setting [7]); 98% (active) in assay [6] (setting [8]); 86.9% (active) in assay [6] (at 50.0 µM).

For the origin of these results see PubChem BioAssay (NCI).
